{
  "source": "PubChem BioAssay (EPA / NIEHS)",
  "note": "Active and inactive are the calls of the source. Rule for the calls: active = hit-call score of the fitted dose curve at least 0.9, where 1 is the maximum; inactive = score below 0.9.",
  "data": [
    {"experiment": "BSK_BE3C_SRB: Viability Assessment in the BioMAP Diversity Plus: BE3C Assay (AID 2283028);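 for AC50: fitted both ways so AC50 may mark signal gain or loss versus DMSO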", "conditions": "primary human bronchial epithelial cells", "description": "BSK_BE3C is a cell-based, multiplexed-readout assay that uses bronchial epithelial cell, a human lung primary cell, with measurements taken at 24 hours after chemical dosing in a 96-well plate.BSK_BE3C_SRB is an assay component measured in the BSK_BE3C assay. It measures 0.1% sulforhodamine related to cell death using Sulforhodamine staining technology.Data from the assay component BSK_BE3C_SRB was analyzed into 1 assay endpoint. This assay endpoint, BSK_BE3C_SRB, was analyzed with bidirectional fitting relative to DMSO as the negative control and baseline of activity. Using a type of viability reporter, gain or loss-of-signal activity can be used to understand changes in the signaling. Furthermore, this assay endpoint can be referred to as a primary readout, because this assay has produced multiple assay endpoints where this one serves a signaling function. To generalize the intended target to other relatable targets, this assay endpoint is annotated to the cell morphology intended target family, where the subfamily is cell conformation.\nThe levels of cell surface (or secreted, indicated by the prefix \"s\") biomarker endpoints were measured by ELISA. Overt cytotoxicity to cells in confluent adherent cultures (all systems other than the BT system) was assessed by measuring total protein levels using sulforhodamine B (SRB) staining in parallel cultures at the time of biomarker measurements, indicated as SRB endpoints. For proliferation assays for adherent cell types, individual cell types are cultured at sub-confluence and relative cell numbers quantified by SRB staining at time points optimized for each system (48 h: 3C and CASM3C systems; 72 h: BT and HDF3CGF systems; 96 h: SAg system). SRB was performed by staining cells with 0.1% SRB after fixation with 10% TCA and reading wells at 560 nm.Viability and proliferation of PBMC (T cells) was quantified by Alamar Blue reduction for the SAg and BT systems. For PBMC viability (referred to as PBMC Cytotoxicity within the assay endpoint names), cells were plated (75,000/well in a 96-well plate) and then chemical samples added for 1 h before addition of activators, SEB and TSST-1 (20 ng/mL final concentration each). Cells were incubated for 90 h. Then, Alamar Blue (20 uL/well) (Invitrogen, Cat DAL1100) was added for 6 h, and the plates were read with a fluorescence microplate reader at 546/580 nm (excitation/emission). For PBMC proliferation, cells were plated and activated as above but incubated for only 16 h prior to addition of Alamar Blue. Plates were read after 6 h.", "values": [
      {"smiles": "O=C(Nc1ccc2c(O)c(N=Nc3ccc(N=Nc4ccc(S(=O)(=O)O)cc4)cc3)c(S(=O)(=O)O)cc2c1)c1ccccc1", "outcome": "inactive"},
      {"smiles": "CCCCCCCCCCCCCCCC(=O)OC/C=C(C)/C=C/C=C(C)/C=C/C1=C(C)CCCC1(C)C", "outcome": "inactive"},
      {"smiles": "CC(C)(C)CC(C)(C)c1ccc(OCCOCC[N+](C)(C)Cc2ccccc2)cc1", "AC50": "8.4 µM (active)"},
      {"smiles": "CC(C)(N=C=O)c1cccc(C(C)(C)N=C=O)c1", "outcome": "inactive"},
      {"smiles": "C=C(C)C(=O)OCCOCCOCCOCCOC(=O)C(=C)C", "outcome": "inactive"},
      {"smiles": "CN(C)C(=O)Nc1ccc(Oc2ccc(Cl)cc2)cc1", "outcome": "inactive"},
      {"smiles": "CC1(C)C2=CCCC(C)(C)[C@]23CC[C@H]1C3", "outcome": "inactive"},
      {"smiles": "CC(C=O)Cc1ccc(C(C)(C)C)cc1", "note": "(stereo not given)", "outcome": "inactive"},
      {"smiles": "C[C@@H]1CCN(C(=O)[C@H](CCCN=C(N)N)NS(=O)(=O)c2cccc3c2NC[C@H](C)C3)[C@@H](C(=O)O)C1", "outcome": "inactive"},
      {"smiles": "Oc1c(Cl)cc(Cl)c(Cl)c1Cc1c(O)c(Cl)cc(Cl)c1Cl", "AC50": "5.21 µM (active)"},
      {"smiles": "CCCCN(CCCC)C(=O)N(CCCC)CCCC", "AC50": "7.45 µM (active)"},
      {"smiles": "CCC(C)c1cc([N+](=O)[O-])cc([N+](=O)[O-])c1OC(=O)OC(C)C", "note": "(stereo not given)", "AC50": "29.4 µM (active)"},
      {"smiles": "Cc1cc(CCC(=O)OCCOCCOCCOC(=O)CCc2cc(C)c(O)c(C(C)(C)C)c2)cc(C(C)(C)C)c1O", "outcome": "inactive"},
      {"smiles": "COc1cc(Cl)c(OC)cc1N", "outcome": "inactive"},
      {"smiles": "CC(=O)Nc1ccc(C(=O)CCl)cc1", "outcome": "inactive"},
      {"smiles": "CS(=O)(=O)OCCCCOS(C)(=O)=O", "outcome": "inactive"},
      {"smiles": "O=C1OC[C@H](Cc2cccc(O)c2)[C@H]1Cc1cccc(O)c1", "outcome": "inactive"},
      {"smiles": "c1ccc2cc(Nc3ccc(Nc4ccc5ccccc5c4)cc3)ccc2c1", "outcome": "inactive"},
      {"smiles": "CCN(CC)C(=O)N(CC)CC", "outcome": "inactive"},
      {"smiles": "C=C(C)C(=O)OCC(CC)(COC(=O)C(=C)C)COC(=O)C(=C)C", "outcome": "inactive"},
      {"smiles": "CC(CN=Cc1ccccc1O)N=Cc1ccccc1O", "note": "(stereo not given)", "outcome": "inactive"},
      {"smiles": "C=C(C)C(=O)OCCOCCOCCOC(=O)C(=C)C", "outcome": "inactive"},
      {"smiles": "CS(=O)(=O)c1ccc(C2=C(c3ccccc3)C(=O)OC2)cc1", "outcome": "inactive"},
      {"smiles": "c1ccc(Oc2ccccc2)cc1", "outcome": "inactive"},
      {"smiles": "CC=Cc1ccc(OCC)c(O)c1", "outcome": "inactive"},
      {"smiles": "O=C1c2ccccc2C(=O)c2c(O)ccc(O)c21", "outcome": "inactive"},
      {"smiles": "COc1ccc(CCN2CCC(Nc3nc4ccccc4n3Cc3ccc(F)cc3)CC2)cc1", "outcome": "inactive"},
      {"smiles": "IC(I)I", "outcome": "inactive"},
      {"smiles": "Clc1cc(Cl)c(-c2c(Cl)c(Cl)cc(Cl)c2Cl)cc1Cl", "outcome": "inactive"},
      {"smiles": "CCOC(=O)C(C#N)=C(c1ccccc1)c1ccccc1", "outcome": "inactive"},
      {"smiles": "CCCCCC(C=O)=Cc1ccccc1", "outcome": "inactive"},
      {"smiles": "CC(=O)C1(C)CC2=C(CCCC2(C)C)CC1C", "note": "(stereo not given)", "AC50": "27.1 µM (active)"},
      {"smiles": "CN(c1nccc(=O)[nH]1)C1CCN(c2nc3ccccc3n2Cc2ccc(F)cc2)CC1", "outcome": "inactive"},
      {"smiles": "c1ccc(CCc2ccccc2)cc1", "AC50": "33.2 µM (active)"},
      {"smiles": "C=CC(C)(O)CCC=C(C)C", "note": "(stereo not given)", "outcome": "inactive"},
      {"smiles": "O=C1OC2(c3ccccc31)c1ccc(O)c(Br)c1Oc1c2ccc(O)c1Br", "outcome": "inactive"},
      {"smiles": "CCCCOC(=O)CCCCCCCC(=O)OCCCC", "outcome": "inactive"},
      {"smiles": "COc1ccc(OC)c(N=Nc2c(O)ccc3ccccc23)c1", "AC50": "5.55 µM (active)"},
      {"smiles": "C=C(C)[C@H]1CC=C(C)C(=O)C1", "outcome": "inactive"},
      {"smiles": "CSCCC=O", "outcome": "inactive"}
    ]}
  ]
}
